Laboratory results taken from PubChem BioAssay AID1159580 (chemical genetic matrix, 2015).
Several values for one entry are separate records, joined by “and”; a condition that tells them apart may be missing. Equal values may be shown once. About 2,000 (36%) of roughly 5,500 compounds were called active. About 18% were inconclusive and are not listed. Rule as the data show it: active = normalized growth mostly below about 0.91 (no sharp cut-off); inconclusive = no clear call, values can overlap the other calls; inactive = mostly above about 0.92. This is one part of the list.

Experiment: chemical genetic growth profiling, strain panel (AID 1159580);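 also: tested at 20 µM; growth read once vehicle control cultures reached saturation at 30 °C; 1 = growth at the plate median or of vehicle wells; lower values mean less growth of the strain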
Details: S. cerevisiae deletion strains, growth OD

Measured: normalized growth

COc1ccc(/C=C/C(=O)O)cc1OC
inactive: locus YAL013W, strain DEP1, active compounds read low 1 | locus YAL021C, strain ccr4, active compounds read low 1.04 | locus YAL026C, strain drs2, active compounds read low 0.99 | locus YAL030W, strain snc1, active compounds read low 0.999 | locus YBL061C, strain skt5, active compounds read low 0.987 | locus YBR009C, strain hhf1, active compounds read low 1.01 | locus YBR021W, strain FUR4, active compounds read low 1.04 | locus YBR023C, strain chs3, active compounds read low 1.01 | locus YBR171W, strain sec66, active compounds read low 0.965 | locus YBR229C, strain ROT2, active compounds read low 1.02 | locus YBR231C, strain swc5, active compounds read low 0.981 | locus YBR279W, strain paf1, active compounds read low 1 | locus YCL011C, strain gbp2, active compounds read low 0.991 | locus YCL016C, strain dcc1, active compounds read low 1.04 | locus YCL029C, strain bik1, active compounds read low 1.02 | locus YCL061C, strain MRC1, active compounds read low 0.995 | locus YCL069W, strain vba3, active compounds read low 0.955 | locus YCR088W, strain abp1, active compounds read low 0.984 | locus YDL005C, strain med2, active compounds read low 0.979 | locus YDL035C, strain GPR1, active compounds read low 1.14 | locus YDL040C, strain nat1, active compounds read low 0.991 | locus YDL101C, strain DUN1, active compounds read low 1 | locus YDL134C, strain PPH21, active compounds read low 1.06 | locus YDL185W, strain tfp1, active compounds read low 1 | locus YDL192W, strain arf1, active compounds read low 1.03 | locus YDR001C, strain nth1, active compounds read low 0.981 | locus YDR069C, strain doa4, active compounds read low 0.97 | locus YDR101C, strain arx1, active compounds read low 1.01 | locus YDR137W, strain rgp1, active compounds read low 1.02 | locus YDR159W, strain sac3, active compounds read low 0.94 | locus YDR162C, strain NBP2, active compounds read low 1.13 | locus YDR195W, strain ref2 0.961 | locus YDR297W, strain sur2, active compounds read low 0.984 | locus YDR318W, strain mcm21, active compounds read low 1.03 | locus YDR334W, strain swr1, active compounds read low 0.975 | locus YDR335W, strain msn5, active compounds read low 0.984 | locus YDR388W, active compounds read low 1.01 | locus YDR392W, strain spt3, active compounds read low 0.943 | locus YDR502C, strain sam2, active compounds read low 1.03 | locus YEL003W, strain gim4, active compounds read low 0.981 | locus YEL037C, strain rad23, active compounds read low 0.981 | locus YEL061C, strain CIN8 (second series), active compounds read low 0.976 | locus YEL061C, strain CIN8, active compounds read low 1.01 | locus YER015W, strain faa2, active compounds read low 1 | locus YER016W, strain bim1, active compounds read low 0.991 | locus YER110C, active compounds read low 1 | locus YER111C, strain swi4, active compounds read low 0.974 | locus YER155C, strain BEM2 (second series), active compounds read low 0.958 | locus YER155C, strain BEM2, active compounds read low 1.01 | locus YER167W, strain BCK2, active compounds read low 1.01 | locus YFR010W, strain ubp6, active compounds read low 0.955 | locus YGL078C, strain dbp3, active compounds read low 1 | locus YGL086W, strain mad1, active compounds read low 1.01 | locus YGL167C, strain pmr1, active compounds read low 0.999 | locus YGL173C, strain kem1, active compounds read low 0.979 | locus YGL227W, strain vid30, active compounds read low 0.984 | locus YGL240W, strain doc1, active compounds read low 0.989 | locus YGL253W, strain hxk2, active compounds read low 0.942 | locus YGR078C, strain PAC10, active compounds read low 1.09 | locus YGR135W, strain pre9, active compounds read low 1.04 | locus YGR252W, strain gcn5, active compounds read low 1.19 | locus YHR013C, strain ard1, active compounds read low 0.993 | locus YHR027C, strain rpn1, active compounds read low 0.992 | locus YHR030C, strain SLT2, active compounds read low 0.949 | locus YHR079C, strain IRE1 (second series), active compounds read low 0.998 | locus YHR079C, strain IRE1, active compounds read low 0.958 | locus YHR094C, strain hxt1, active compounds read low 0.996 | locus YHR129C, strain ARP1, active compounds read low 1.02 | locus YHR142W, strain chs7, active compounds read low 0.993 | locus YHR200W, strain rpn10, active compounds read low 0.999 | locus YIL066C, strain RNR3, active compounds read low 1.01 | locus YIL125W, strain kgd1, active compounds read low 1.02 | locus YIR030C, strain dcg1, active compounds read low 0.998 | locus YJL092W, strain hpr5, active compounds read low 0.974 | locus YJL095W, strain BCK1 (second series), active compounds read low 0.981 | locus YJL095W, strain BCK1, active compounds read low 0.972 and 1.18 | locus YJL115W, strain asf1, active compounds read low 0.998 | locus YJL129C, strain trk1, active compounds read low 0.968 | locus YJL134W, strain LCB3, active compounds read low 1.01 | locus YJL154C, strain vps35, active compounds read low 0.976 | locus YJL164C, strain tpk1, active compounds read low 1.03 | locus YJL166W, strain qcr8, active compounds read low 0.999 | locus YJL168C, strain set2, active compounds read low 1.01 | locus YJL187C, strain SWE1 (second series), active compounds read low 1.03 | locus YJL187C, strain SWE1, active compounds read low 1.01 | locus YJR043C, strain POL32, active compounds read low 1.06 | locus YJR066W, strain TOR1, active compounds read low 0.907 | locus YKL009W, strain mrt4, active compounds read low 0.971 | locus YKL068W, active compounds read low 0.988 | locus YKL085W, strain MDH1 (second series), active compounds read low 1 | locus YKL085W, strain MDH1, active compounds read low 1 | locus YKL160W, strain elf1, active compounds read low 1.04 | locus YKR001C, strain vps1, active compounds read low 1.08 | locus YKR026C, strain gcn3, active compounds read low 0.963 | locus YKR091W, strain srl3, active compounds read low 1.01 | locus YLL001W, strain dnm1, active compounds read low 0.976 | locus YLL026W, active compounds read low 0.997 | locus YLL041C, strain sdh2, active compounds read low 0.992 | locus YLR027C, strain aat2, active compounds read low 1 | locus YLR058C, strain SHM2, active compounds read low 1.01 | locus YLR102C, strain apc9, active compounds read low 0.996 | locus YLR113W, strain HOG1, active compounds read low 0.968 | locus YLR221C, strain rsa3, active compounds read low 0.95 | locus YLR258W, strain gsy2, active compounds read low 1.02 | locus YLR262C, strain YPT6 (second series), active compounds read low 0.995 | locus YLR268W, strain sec22, active compounds read low 1.05 | locus YLR320W, strain mms22, active compounds read low 0.99 | locus YLR342W, strain FKS1 (second series), active compounds read low 1.01 | locus YLR342W, strain FKS1, active compounds read low 1.01 | locus YLR357W, strain rsc2, active compounds read low 0.988 | locus YLR370C, strain arc18, active compounds read low 0.971 | locus YLR371W, strain rom2, active compounds read low 1.02 | locus YLR384C, strain iki3, active compounds read low 0.998 | locus YML016C, strain PPZ1, active compounds read low 1 | locus YML032C, strain rad52, active compounds read low 1.02 | locus YML120C, strain ndi1, active compounds read low 1.01 | locus YML124C, strain tub3, active compounds read low 0.994 | locus YMR058W, strain fet3, active compounds read low 0.991 | locus YMR078C, strain ctf18, active compounds read low 1.01 | locus YMR125W, strain sto1, active compounds read low 0.974 | locus YMR129W, active compounds read low 1 | locus YMR205C, strain PFK2, active compounds read low 1.05 | locus YMR223W, strain ubp8, active compounds read low 1.03 | locus YMR231W, strain pep5, active compounds read low 0.965 | locus YNL067W, strain RPL9B, active compounds read low 1 | locus YNL071W, strain lat1, active compounds read low 0.998 | locus YNL128W, strain TEP1, active compounds read low 1.02 | locus YNL183C, strain NPR1, active compounds read low 0.904 | locus YNL209W, strain ssb2, active compounds read low 1.01 | locus YNL233W, strain BNI4, active compounds read low 1.12 | locus YNL248C, strain rpa49, active compounds read low 0.958 | locus YNL250W, strain rad50, active compounds read low 1.03 | locus YNL271C, strain bni1, active compounds read low 1.02 | locus YNL298W, strain CLA4, active compounds read low 1.05 | locus YNL307C, strain MCK1, active compounds read low 1.01 | locus YNL322C, strain KRE1 (second series), active compounds read low 0.981 | locus YNL322C, strain KRE1, active compounds read low 1.01 | locus YNR049C, strain mso1, active compounds read low 0.99 | locus YNR052C, strain pop2, active compounds read low 1.02 | locus YOL012C, strain htz1 1.37 | locus YOL147C, strain pex11, active compounds read low 1.01 | locus YOR001W, strain rrp6, active compounds read low 0.926 | locus YOR061W, strain CKA2, active compounds read low 0.995 | locus YOR069W, strain VPS5, active compounds read low 1.01 | locus YOR070C, strain gyp1, active compounds read low 0.999 | locus YOR080W, strain dia2, active compounds read low 0.978 | locus YOR083W, strain WHI5, active compounds read low 1.04 | locus YOR106W, strain vam3, active compounds read low 1.02 | locus YOR136W, strain idh2, active compounds read low 1.01 | locus YOR144C, strain elg1, active compounds read low 1 | locus YOR184W, strain ser1, active compounds read low 1.08 | locus YOR231W, strain MKK1, active compounds read low 0.944 | locus YOR265W, strain rbl2, active compounds read low 0.991 | locus YOR270C, strain vph1, active compounds read low 0.977 | locus YOR290C, strain snf2, active compounds read low 1.04 | locus YOR316C, strain cot1, active compounds read low 1.01 | locus YPL051W, strain arl3, active compounds read low 0.98 | locus YPL078C, strain atp4, active compounds read low 1.03 | locus YPL106C, strain sse1, active compounds read low 1.04 | locus YPL240C, strain hsp82, active compounds read low 0.986 | locus YPL256C, strain CLN2, active compounds read low 0.968 | locus YPR119W, strain clb2, active compounds read low 1.01 | locus YPR141C, strain kar3, active compounds read low 1 | locus YPR163C, strain tif3, active compounds read low 1.02 | locus YPR167C, strain met16, active compounds read low 1.03 | strain wtn01, active compounds read low 1.02
active: locus YDL074C, strain BRE1, active compounds read low 1.4 [resistant] | locus YGL248W, strain PDE1, active compounds read low 1.12 [resistant] | locus YIL073C, strain SPO22, active compounds read low 1.55 [resistant] | locus YLR039C, strain RIC1, active compounds read low 1.42 [resistant] | locus YMR307W, strain GAS1, active compounds read low 1.53 [resistant] | locus YOL006C, strain TOP1, active compounds read low 1.83 [resistant]
